An excerpt weighted towards active compounds, which were near 6.3% of everything screened.
tim23-1 inh: growth inhibitors of tim23-1 mutant yeast, primary screen, luminescence, uHTS; S. cerevisiae tim23-1 growth, BacTiter-Glo luminescence, 24 h; inhibition, % at 20 µM; hit rate 1.3% among 330,000;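 active means growth inhibition of the mutant yeast at or above 50%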;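 further: temperature-sensitive mutant grown at 25 °C; plate controls were DMSO-treated mutant yeast for no effect and medium wells lacking yeast for full effect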
Mdm2-MdmX inh: inhibitors of human Mdm2-MdmX association, primary screen, cell-based, luminescence, split luciferase, SaOS-2, uHTS. SaOS-2 split-luciferase Mdm2/MdmX complementation. inhibition, % at 8 µM. hit rate 3% among 330,000. AID 485346, 2010;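 active means inhibition of at least 50% at 8 µM in the primary screen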
Target sequence (O15151 whole entry, looked up): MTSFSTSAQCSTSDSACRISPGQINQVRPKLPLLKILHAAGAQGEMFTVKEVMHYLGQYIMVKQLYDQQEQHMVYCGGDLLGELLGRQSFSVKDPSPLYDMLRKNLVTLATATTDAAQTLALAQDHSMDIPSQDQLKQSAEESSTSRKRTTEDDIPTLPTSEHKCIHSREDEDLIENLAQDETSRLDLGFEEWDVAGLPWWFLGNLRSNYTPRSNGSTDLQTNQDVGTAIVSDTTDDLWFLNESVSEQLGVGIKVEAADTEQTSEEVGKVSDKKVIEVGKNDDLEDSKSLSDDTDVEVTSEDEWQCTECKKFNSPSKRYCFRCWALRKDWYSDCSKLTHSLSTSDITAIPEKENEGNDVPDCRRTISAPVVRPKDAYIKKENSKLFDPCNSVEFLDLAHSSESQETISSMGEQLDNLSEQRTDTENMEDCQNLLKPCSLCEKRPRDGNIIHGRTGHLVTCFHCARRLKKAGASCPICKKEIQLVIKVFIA
Target sequence (Q00987 whole entry, looked up): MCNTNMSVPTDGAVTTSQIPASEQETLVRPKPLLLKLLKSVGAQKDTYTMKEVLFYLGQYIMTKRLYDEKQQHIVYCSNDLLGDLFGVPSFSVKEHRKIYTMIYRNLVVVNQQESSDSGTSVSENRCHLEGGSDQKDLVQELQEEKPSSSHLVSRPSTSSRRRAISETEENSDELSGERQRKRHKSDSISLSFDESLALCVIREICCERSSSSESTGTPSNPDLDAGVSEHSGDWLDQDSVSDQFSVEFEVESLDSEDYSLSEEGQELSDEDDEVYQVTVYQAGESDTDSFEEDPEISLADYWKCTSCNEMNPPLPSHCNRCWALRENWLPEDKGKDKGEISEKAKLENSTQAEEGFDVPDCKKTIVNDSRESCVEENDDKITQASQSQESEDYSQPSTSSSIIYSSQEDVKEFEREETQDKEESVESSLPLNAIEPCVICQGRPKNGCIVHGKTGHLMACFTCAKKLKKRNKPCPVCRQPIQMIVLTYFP
TIM10 inh: growth inhibitors of isogenic TIM10 control yeast, primary screen, counter-screen for tim10-1 yeast inhibitor project, luminescence, uHTS. inhibition, % at 10 µM. hit rate 1.4% among 330,000. S. cerevisiae TIM10 strain growth, BacTiter-Glo luminescence, 24 h;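 active means inhibition of 40% or more at the single tested concentration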;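 further: wild-type TIM10 isogenic control strain grown at permissive 25 °C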
tim10-1 inh: growth inhibitors of tim10-1 mutant yeast, primary screen, luminescence, uHTS. S. cerevisiae tim10-1 ts strain growth, BacTiter-Glo, 24 h. inhibition, % at 20 µM. hit rate 2.2% among 330,000. AID 463190, 2010;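 active means inhibition of at least 40%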;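 further: mutant grown at 25 °C; 0% = DMSO wells with yeast and 100% = wells holding no yeast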
MPTP block: mitochondrial permeability transition pore inhibitors, primary screen, biochemical, isolated mouse mitochondria, absorbance; Ca2+ swelling absorbance, 30 min; inhibition, % at 10 µM; hit rate 1.4% among 360,000; AID 602449, 2012;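 active means inhibition of 50% or more, scaled per plate between neutral and stimulator controls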;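 further: 0% = DMSO wells given calcium and 100% = 1 mM EGTA wells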
MPTP counter: fluorescence retest of MPTP screen hits in isolated mitochondria, single concentration; shares compounds with MPTP block; membrane potential, Rhodamine 123 fluorescence; inhibition, % at 10 µM; hit rate 78% among 5,000; AID 624504, 2012; in the data active means inhibition above about 22%;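 further: 0% = DMSO vehicle and 100% = positive control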
MPTP swell DR: mitochondrial permeability transition pore inhibitors, dose response, biochemical, absorbance, uHTS hits. shares compounds with MPTP block. isolated mitochondria swelling. IC50, µM. hit rate 58% among 780; in the data active means IC50 below about 20 µM
MPTP cs DR: fluorescent counter-screen in isolated mitochondria, dose response, counter-screen for MPTP inhibitor project, biochemical, fluorescence, uHTS hits; shares compounds with MPTP block; isolated mitochondria counterscreen, fluorescence read-out; IC50, µM; hit rate 49% among 780; AID 651564, 2012; in the data active means IC50 below about 80 µM
Numbers without * were called inactive; i = inactive; . = not tested or not shown.

SMILES | tim23-1 inh | Mdm2-MdmX inh | TIM10 inh | tim10-1 inh | MPTP block | MPTP counter | others
COc1cc(OC)cc(C(=O)NC(=S)NNC(=O)[C@H]2C[C@@H]2c2ccccc2)c1 | -12 | -3 | -20 | -18 | 82* | -2
COc1ccc(C(=O)Nc2ccc(N3CCOCC3)cc2)cc1S(=O)(=O)N1CCOCC1 | -2 | 13 | -1 | 6 | 1 | .
OCCCNc1ncnc2c1ncn2[C@H]1CN(Cc2ccco2)C[C@@H](CO)O1 | . | . | . | . | -1 | .
OC(c1cc(F)cc(Cl)c1)c1ncc(-c2ccccc2Cl)[nH]1 (configuration not stated) | . | . | . | . | 19 | .
Cc1cc(Cl)cc(Cl)c1CNc1c([N+](=O)[O-])c(=O)oc2ccccc12 | 1 | 33 | -3 | 9 | 90* | 96*
COc1ccc(NC(=O)COC(=O)C2COc3ccccc3O2)cc1OC (configuration not stated) | . | . | . | . | 0 | .
O=C(Nc1cccc(Cl)c1)O/N=C\c1ccncc1 | -1 | 15 | 8 | -6 | 82* | 93*
Cc1ccc(NC(=O)CCSc2nnc(C)s2)cc1 | -14 | 20 | -4 | 9 | 0 | .
Cc1nc2c(OCc3cccc(Cl)c3)cccn2c1N(C)Cc1cccs1 | . | . | . | . | 71* | 86*
O=C(NC1CC1)c1cc(-c2ccc(Br)cc2)nc2ccccc12 | 8 | 12 | -13 | 3 | 0 | .
COc1ccccc1/C=N/NC(=O)c1ccc(Cn2nc([N+](=O)[O-])cc2C)cc1 | 9 | -8 | 3 | -1 | 65* | 0 | MPTP swell DR=>100;MPTP cs DR=>80
C[C@@H]1CCCCO[C@H](CN(C)C(=O)Cc2ccccc2)[C@H](C)CN([C@@H](C)CO)C(=O)c2cc(NC(=O)Nc3ccc(F)cc3)ccc2O1 | . | . | . | . | 0 | .
CCc1nc2c(OCc3ccc(Cl)cc3Cl)cccn2c1N(C)C(=O)c1ccccc1F | . | . | . | . | 0 | .
CN1N=C(N)c2cn(C3OC(COP(=O)(O)O)C(O)C3O)c3ncnc1c23 (configuration not stated) | . | . | . | . | 1 | .
COc1ccccc1CNc1nc(NCc2ccccc2SC)c2sccc2n1 | . | . | . | . | 85* | 84*
Cc1ccc(C(NC(=O)C2CCN(Cc3ccc(Oc4ccccc4)cc3)CC2)c2ccccn2)cc1 (configuration not stated) | . | . | . | . | 5 | .
Cc1sc2ncnc(NCC(O)c3ccc([N+](=O)[O-])cc3)c2c1C (configuration not stated) | 30 | 7 | 20 | -6 | 92* | 91*
O=C(CN1CCN(C(C(=O)Nc2cc(C(F)(F)F)ccc2Cl)c2ccccc2)CC1)NC1CC1 (configuration not stated) | . | . | . | . | 0 | .
Cc1ccc(S(=O)(=O)CC(=O)N(CCCN(C)C)c2nc3ccc(C)cc3s2)cc1 | 7 | 8 | -2 | 23 | 90* | -12 | MPTP swell DR=4.5*;MPTP cs DR=75*
CCOCCCNCc1cn(-c2ccc(F)cc2F)nc1-c1ccccc1C | 15 | 16 | 24 | 25 | 58* | -2 | MPTP swell DR=15*;MPTP cs DR=60*
CCN(CC)CCSC(=O)C(c1ccccc1)c1ccccc1 | . | . | . | . | 65* | -2 | MPTP swell DR=i;MPTP cs DR=>80
N#C/C(=C/c1ccc(N2CCOCC2)o1)c1ccc(Br)cc1 | 26 | -83 | 29 | 29 | 9 | .
COC(=O)Cn1c(CN2CCC(Cc3ccccc3)CC2)nc2c1c(=O)n(C)c(=O)n2C | -4 | 12 | -28 | 10 | 56* | 103*
CC(C)(C)c1ccc(Oc2ccc(NC(=O)c3cccs3)cn2)cc1 | 27 | 29 | 25 | 10 | 54* | 44*
Cc1ccc(C(C)C)c(OCCNC(=O)c2ccccc2O)c1 | 24 | 0 | -14 | -10 | 88* | 83*
SMILES | tim23-1 inh | Mdm2-MdmX inh | TIM10 inh | tim10-1 inh | MPTP block | MPTP counter | others
COc1ccc(-c2[nH]n(-c3ccc([N+](=O)[O-])cc3)c(=O)c2C=NCC2CCCO2)cc1 (configuration not stated) | 15 | -19 | 19 | 28 | 3 | .
COC(=O)c1ccc2c(=O)n(CCCCCC(=O)N3CCN(c4ccccc4)CC3)c(=O)[nH]c2c1 | 10 | 18 | 18 | 15 | 64* | 46*
O=C(O)CCCCCN1C(=O)/C(=C\c2ccc(-c3ccc(Cl)cc3)o2)SC1=S | -18 | 0 | -5 | -5 | 88* | 47*
CCOc1cc(/C=C/C(=O)c2ccc(O)cc2)ccc1OCC(=O)N(C)C | 5 | 50 | 10 | 0 | -1 | .
O=C(Nc1c(Cl)ccc2nsnc12)c1ccc(Br)o1 | . | . | . | . | 1 | .
CCN1/C(=C/c2ccc3cc(C)ccc3[n+]2CC)Sc2cc(C)ccc21 | . | . | . | . | 98* | 103*
O=C(Nc1ccc2ccccc2c1)c1ccc(Cl)cc1Cl | 24 | -221 | 12 | 38 | 0 | .
COc1cccc(C(=O)Nc2nnc(S(=O)(=O)N(C)Cc3ccc(F)cc3)s2)c1 | 22 | 7 | 5 | 19 | 56* | 80*
CCOC(=O)CC1CCCCN1C(=O)c1cc(COc2cccc3cnccc23)on1 (configuration not stated) | 25 | 36 | 3 | 19 | 102* | 112*
Cc1cccnc1Nc1nc(-c2ccc(F)cc2)cs1 | 47 | -124 | 37 | 20 | 1 | .
CN(N)c1nc(-c2ccccc2)nnc1C(F)(F)F | 16 | -3 | 10 | 12 | 2 | .
COC(=O)C1CCN(C(=O)C2CC(=O)N(c3ccc(C)c(Cl)c3)C2)CC1 (configuration not stated) | . | . | . | . | 0 | .
CN(CCc1ccccc1)C(=O)c1ccc(NC(=O)Cc2ccc(NC(=O)C3CCCN(C(=O)C4CCCC4)C3)cc2)cc1 (configuration not stated) | . | . | . | . | 3 | .
O=C(Cc1ccccc1)Nc1ccccc1N1CCOCC1 | 6 | -6 | 4 | 1 | -1 | .
COc1cc(Cn2c3ccc(NC(=S)NCc4ccc(C)cc4)cc3c(=O)n2C)ccc1F | . | . | . | . | 4 | .
Cc1ccccc1OCc1nc2c3c(ncn2n1)-c1ccccc1CC31CCCC1 | -14 | 1 | -24 | -12 | 69* | 1 | MPTP swell DR=13*;MPTP cs DR=>80
O=C(NNC(=O)c1cc2cc3ccccc3nc2s1)c1ccc(F)cc1 | -16 | 22 | -26 | -4 | -1 | .
Nc1cc(S(=O)(=O)c2ccc(N3CCCCC3)c(N)c2)ccc1N1CCCCC1 | . | . | . | . | 94* | 105*
Cc1oc(-c2ccc(Cl)cc2)nc1CN1CCC(C(=O)N2CCN(Cc3ccccc3)CC2)CC1 | -10 | 48 | -39 | -3 | 57* | 9 | MPTP swell DR=i;MPTP cs DR=30*
CCOC(=O)N1CCN(c2ncnc3c2[nH]c2ccc(OC)cc23)CC1 | 7 | 2 | 14 | 27 | 0 | .
